{"source": "the supplement of paper PMC9135407", "tested_on": "primary human hepatic stellate cells (donor 1)", "experiment": "scaled lipid accumulation score (0 = DMSO-like, 1 = nortriptyline-like); higher = stronger HSC inactivation (lipid re-accumulation), active = hit call of the paper", "conditions": "48 h", "key": {"[1]": {"conditions": "library stock concentration: 1 mM"}, "[2]": {"conditions": "library stock concentration: 10 mM"}, "[3]": {"conditions": "library stock concentration: 6.4 mM"}, "[4]": {"conditions": "library stock concentration: 3.33 mM"}}, "note": "“And” between values parts separate entries of the source, which are not always exact repeats. Equal entries are not always repeated. Structures can show the parent of a compound that is named as a salt. The campaign covered roughly 5,800 compounds. About 620 (11%) showed activity. The sample as a whole holds a higher share of actives than the screen did. A number with no mark means an inactive call.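 Rule for the calls: active = score above a cut-off or among the top three wells of a plate; in these data no inactive exceeds 0.85.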", "data": [{"smiles": "CCCCC/C=C\\C=C\\CCCCCCCCC(=O)O", "note": "[10(E),12(Z)-Conjugated Linoleic Acid]", "values": [{"measurement": "scaled lipid accumulation score", "setting": "[1]", "result": 0.069}]}, {"smiles": "CCC=CCC=CCC=CCC=CCCCCC(=O)OCC", "note": "[Stearidonic Acid ethyl ester]", "values": [{"measurement": "scaled lipid accumulation score", "setting": "[1]", "result": "≤ 0"}]}, {"smiles": "CC(=O)N[C@@H](CSC/C=C(\\C)CC/C=C(\\C)CC/C=C(\\C)CCC=C(C)C)C(=O)O", "note": "[N-acetyl-S-geranylgeranyl-L-Cysteine]", "values": [{"measurement": "scaled lipid accumulation score", "setting": "[1]", "result": "≤ 0 and ≤ -0.021"}]}, {"smiles": "CCOC(=O)N1CCC(=C2c3ccc(Cl)cc3CCc3cccnc32)CC1", "values": [{"measurement": "scaled lipid accumulation score", "setting": "[2]", "result": "≤ 0"}]}, {"smiles": "Clc1ccc2c(c1)CCc1cccnc1C2=C1CCNCC1", "note": "[Desloratidine]", "values": [{"measurement": "scaled lipid accumulation score", "setting": "[3]", "result": 0.46}]}, {"smiles": "Clc1ccc2c(c1)CCc1cccnc1C2=C1CCNCC1", "values": [{"measurement": "scaled lipid accumulation score", "setting": "[2]", "result": "1.52 (active)"}]}, {"smiles": "CCOC(=O)N1CCC(=C2c3ccc(Cl)cc3CCc3cccnc32)CC1", "note": "[Loratadine]", "values": [{"measurement": "scaled lipid accumulation score", "setting": "[4]", "result": "≤ 0"}, {"measurement": "scaled lipid accumulation score", "setting": "library stock concentration: 5.2 mM", "result": "≤ 0"}, {"measurement": "scaled lipid accumulation score", "setting": "[2]", "result": "≤ 0 and 0.008"}]}, {"smiles": "Cc1cncc(CN2CCC(=C3c4ccc(Cl)cc4CCc4cccnc43)CC2)c1", "note": "[Rupatadine Fumarate]", "values": [{"measurement": "scaled lipid accumulation score", "setting": "[4]", "result": 0.371}]}, {"smiles": "Cc1cccc(CN2CCN(C(c3ccccc3)c3ccc(Cl)cc3)CC2)c1", "note": "(configuration not stated) [Meclozine dihydrochloride]", "values": [{"measurement": "scaled lipid accumulation score", "result": 0.368}]}, {"smiles": "Cc1cncc(CN2CCC(=C3c4ccc(Cl)cc4CCc4cccnc43)CC2)c1.O=C(O)C=CC(=O)O", "note": "[Rupatadine Fumarate]", "values": [{"measurement": "scaled lipid accumulation score", "setting": "[2]", "result": "0.862 (active)"}]}, {"smiles": "Cc1cccc(CN2CCN(C(c3ccccc3)c3ccc(Cl)cc3)CC2)c1", "note": "(configuration not stated) [Meclizine hydrochloride]", "values": [{"measurement": "scaled lipid accumulation score", "setting": "[2]", "result": "0.376 and 0.485"}]}, {"smiles": "C(=C(\\CCNC1)/C1)(/c2c(cccn2)CC3)\\c(ccc(Cl)c4)c34", "note": "[Desloratadine]", "values": [{"measurement": "scaled lipid accumulation score", "setting": "[3]", "result": "1.03 (active)"}]}, {"smiles": "CCOC(=O)N1CCC(=C2c3ccc(Cl)cc3CCc3cccnc32)CC1", "note": "[Loratidine]", "values": [{"measurement": "scaled lipid accumulation score", "setting": "[2]", "result": 0.128}]}, {"smiles": "Clc1ccc2c(c1)CCc1cccnc1C2=C1CCNCC1", "note": "[Desloratadine]", "values": [{"measurement": "scaled lipid accumulation score", "setting": "[4]", "result": 0.268}, {"measurement": "scaled lipid accumulation score", "setting": "[2]", "result": 0.837}]}, {"smiles": "CCCCC/C=C/C/C=C/C/C=C/C/C=C/CCCC(=O)Oc1ccc2ccc(=O)oc2c1", "note": "[7-hydroxycoumarinyl Arachidonate]", "values": [{"measurement": "scaled lipid accumulation score", "setting": "[1]", "result": "≤ 0"}]}, {"smiles": "CC(C)(C)c1nc2c3cc[nH]c(=O)c3c3cc(F)ccc3c2[nH]1", "note": "[Merck -5 (0.4 mM)]", "values": [{"measurement": "scaled lipid accumulation score", "setting": "library stock concentration: 400 uM", "result": "≤ -0.005"}]}, {"smiles": "CC(C)(C)c1nc2c3cc[nH]c(=O)c3c3cc(F)ccc3c2[nH]1", "note": "[Merck -5 (10 mM)]", "values": [{"measurement": "scaled lipid accumulation score", "setting": "[2]", "result": 0.114}]}, {"smiles": "CC(C)(C)c1nc2c3cc[nH]c(=O)c3c3cc(F)ccc3c2[nH]1", "note": "[JAK Inhibitor I]", "values": [{"measurement": "scaled lipid accumulation score", "setting": "[4]", "result": "≤ 0"}]}, {"smiles": "CC(C)(C)c1nc2c3cc[nH]c(=O)c3c3cc(F)ccc3c2[nH]1", "note": "[Merck -5 (2 mM)]", "values": [{"measurement": "scaled lipid accumulation score", "setting": "library stock concentration: 2 mM", "result": "≤ -0.005"}]}]}
